Compound activity deposited in PubChem BioAssay by several laboratories.
Mtb bLac sens – beta-lactam sensitization of Mtb H37Rv, H37Rv; M. tuberculosis H37Rv growth with meropenem, percent inhibition; inhibition, % at 25 µM; actives 0.27% (n = 330,000); AID 434955, 2010; call rule not given here;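 note: growth measured after seven days incubation then overnight dye step; 0% = bacteria only wells and 100% = bacteria with antibiotic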
FBA Mtb inh – Mtb FBA enzyme inhibitors, primary screen, biochemical, fluorescence, strain H37Rv; Fructose-bisphosphate aldolase (Mycobacterium tuberculosis (strain ATCC 25618 / H37Rv)), …; purified M. tuberculosis FBA, fluorescence read-out; inhibition, % at 1 µM; actives 2.3% (n = 360,000);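 note: 0% = vehicle and 100% = reference inhibitor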
GDH-TPI counter-1 – GDH-TPI coupling enzyme inhibitors, primary screen, artefact control for M. tuberculosis FBA inhibitor project, biochemical, absorbance, full deck; GDH-TPI coupled enzyme counterscreen, NADH absorbance; inhibition, % at 4.8 µM; actives 1.2% (n = 360,000); AID 588335, 2011; in the data active = inhibition above about 30%;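 note: 0% = DMSO wells and 100% = wells lacking the enzyme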
FadD28 FP inh – inhibitors of FadD28 bisubstrate probe binding, primary screen, biochemical, fluorescence polarization, single point; inhibition, % at 12.5 µM; actives 0.22% (n = 360,000); AID 588549, 2011; in the data active = inhibition above about 8.5%, passing the limit was not always enough; inconclusive = no clear call, values can overlap the other calls
Rv3671c protease – Rv3671c serine protease inhibitors, primary screen, biochemical, fluorescence polarization, M. tuberculosis H37Rv; inhibition, % at 5.96 µM; actives 0.048% (n = 320,000); AID 2606, 2010; in the data active = inhibition above about 38%;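 note: extracellular domain of Rv3671c used as enzyme; 0% = enzyme with DMSO and 100% = no enzyme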
Target sequence (P9WHR9 whole entry, looked up, the tested form may be a part): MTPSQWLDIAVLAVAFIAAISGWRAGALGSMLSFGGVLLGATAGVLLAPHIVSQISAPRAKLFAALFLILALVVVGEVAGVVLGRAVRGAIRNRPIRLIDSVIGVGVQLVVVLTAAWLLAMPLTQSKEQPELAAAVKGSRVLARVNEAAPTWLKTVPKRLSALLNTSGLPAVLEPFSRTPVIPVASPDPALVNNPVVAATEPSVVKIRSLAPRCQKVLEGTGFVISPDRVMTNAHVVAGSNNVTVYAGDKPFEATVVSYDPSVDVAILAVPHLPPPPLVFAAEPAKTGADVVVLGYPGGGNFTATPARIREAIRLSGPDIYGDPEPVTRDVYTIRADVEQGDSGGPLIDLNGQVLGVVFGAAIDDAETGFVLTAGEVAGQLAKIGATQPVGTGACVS
UGM FP inh – M. tuberculosis UGM enzyme inhibitors, primary screen, biochemical, fluorescence polarization, single point; inhibition, % at 10 µM; AID 504406, 2011; actives 0.06% (n = 320,000); purified UGM, fluorescence polarization probe displacement; in the data active = inhibition above about 10%, passing the limit was not always enough; inconclusive = no clear call, values can overlap the other calls
Mtb FBA confirm – M. tuberculosis aldolase blockers, biochemical, fluorescence, strain H37Rv, confirmation; shares compounds with FBA Mtb inh; purified M. tuberculosis FBA, fluorescence read-out; inhibition, % at 1 µM; actives 78% (n = 5,600);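 note: 0% = vehicle wells and 100% = reference inhibitor wells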
GDH-TPI counter-2 – GDH-TPI coupling enzyme inhibitors, artefact control for M. tuberculosis FBA inhibitor project, biochemical, fluorescence, high throughput | shares compounds with FBA Mtb inh | GDH-TPI coupled enzyme counterscreen | actives 81% (n = 5,600) | inhibition, % at 1 µM; in the data active = inhibition above about 10%
* marks the source's active call; other numbers are inactive results; ? = inconclusive; . = no result shown; + = active, no number. Compounds with a hit are over-represented: about 3.7% of the library has one in this group of screens. Cut-off read from the data, not from the text of the source, unless noted: active = inhibition above about 27%; inactive = the rest.

SMILES	Mtb bLac sens	FBA Mtb inh	GDH-TPI counter-1	FadD28 FP inh	Rv3671c protease	UGM FP inh	Mtb FBA confirm	GDH-TPI counter-2
COc1ccc(C2Nc3ccccc3C(=O)N2c2ccccc2)cc1COc1ccccn1 (stereo unspecified)	-1	90*	-5	-4	-5	0	90*	75*
C=C(C)CNC(=S)N/N=C(\C)c1ccc(Cl)s1	98	-1	30	-3	-2	-4	.	.
CSc1nc(-c2ccccc2)c(-c2ccccc2)[nH]1	-4	50*	-6	-4	-6	-1	7	-4
Cc1nc2ccc(C(=O)N3CCN(C(=O)c4ccco4)CC3)cn2c1N(C)C(=O)CCc1ccccc1	.	1	8	1	.	.	.	.
CCC(=O)Nc1ccc(C(=O)COC(=O)c2sc(C)nc2C)cc1	.	-1	1	-1	.	.	.	.
CCc1nc2ccc(C(=O)NCc3ccc4c(c3)OCO4)cn2c1N(CC)CCOC	.	2	-3	-1	.	.	.	.
CC(=O)c1cc2cccc(OC3(C)CCN(Cc4ccc5ccccc5c4)C3)c2o1 (stereo unspecified)	.	4	-2	0	.	.	.	.
CC(Oc1ccc2c(-c3ccccc3)cc(=O)oc2c1)C(=O)NCC1CCC(C(=O)O)CC1 (stereo unspecified)	-8	-1	21	-3	2	4	.	.
Cc1ccnc(NC(=O)Cn2c(=O)oc3cc(S(=O)(=O)N4CCCC4)ccc32)c1	-8	0	-16	-6	-3	-2	.	.
O=C(NCCN1C(=O)S/C(=C\c2ccccc2Cl)C1=O)C1=COCCO1	2	2	20	-1	-3	-4	.	.
CCN(CC)CCN(C)C(=O)c1[nH]c(C(F)(F)F)nc1-c1ccccc1	.	-1	.	-1	.	.	.	.
COc1cc(OC)cc(C(=O)NCCNc2nc3cc(C)cc(C)c3cc2C#N)c1	1	31*	12	-2	-7	-2	-9	-4
CCOC(=O)c1ccc(N)cc1	-2	-1	0	-1	0	0	.	.
CCOc1cc(/C=N/NC(=O)c2cc(C)[nH]n2)ccc1OC(=O)c1ccc([N+](=O)[O-])cc1	72	.	.	.	-4	-1	.	.
CCc1nc(NCC2CCCO2)c(C#N)c2c1COC(C)(C)C2 (stereo unspecified)	-3	71*	9	-3	-5	2	140*	105*
CCN(CC)C(=O)[C@H]1C[C@H](CC(=O)NCCc2ccccn2)C(=O)N2CCc3c([nH]c4cc(-c5ccco5)ccc34)[C@]12C	.	40*	9	-3	.	.	52*	44*
O=C(Nc1cccc(C(F)(F)F)c1)c1ccc2sc([C@@H]3O[C@H](CO)[C@H](O)[C@H](O)[C@H]3O)nc2c1	.	-4	-2	-6	.	.	.	.
COc1ccc(/C=N/N=C(\N)c2nonc2N)cc1	.	0	16	-1	.	.	.	.
COc1cccc2[nH]c(=O)c(-c3ccccc3)cc12	3	71*	9	-3	-7	-1	47*	39*
COc1ccc(C2=NN3C(C2)c2ccccc2OC3c2cccs2)cc1 (stereo unspecified)	-1	60*	4	-2	6	-1	28*	23*
O=CN1CCCN(C(=O)CC2C(=O)NCCN2Cc2cccc(Oc3ccccc3)c2)CC1 (stereo unspecified)	1	-1	-4	-5	-11	0	.	.
CC[C@@]1(O)C(=O)OCc2c1cc1n(c2=O)Cc2cc3c(NC(=O)CN)cccc3nc2-1	6	66*	25	-2	-3	-4	48*	36*
CC1=CC(c2ccc(Cl)cc2)n2nc(NS(=O)(=O)c3ccc(C)cc3)nc2N1 (stereo unspecified)	6	80*	12	0	-7	-3	68*	63*
